BAZ2B inh: inhibitors of human BAZ2B bromodomain. Potency, µM (top dose mostly 114 µM), hits mostly inhibitors. AID 504333. AlphaScreen BAZ2B-H3K14Ac peptide displacement. 4.4% of 360,000 active. Q9UIF8; further: nearly all actives have a fitted effect of over 60% in size
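In this displacement format the biotinylated H3(5-23) peptide acetylated at Lys14 serves as ligand at 50 nM, with BAZ2B at 50 nM in PBS pH 7.4 containing 0.01% Tween-20. Donor and acceptor beads are 10 ug/mL final.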
HP1b binding inh: HP1-beta chromodomain-methylated histone interaction inhibition; P83916; AlphaScreen HP1-beta / biotin-H3K9me3 peptide binding; Potency, µM (series often up to 114 µM), most hits filed as inhibitors; 0.56% of 390,000 active; AID 540317; further: nearly all actives have a fitted effect of over 70% in size
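Compound inhibition of the preformed complex between 50 nM HP1-beta and 50 nM biotinylated H3K9me3 peptide was read by AlphaScreen. Buffer was PBS pH 7.4 with 0.01% Tween-20. Incubations ran 30 min at room temperature, with 10 ug/mL donor/acceptor beads.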
JMJD2A Tudor inh: inhibitors of human JMJD2A Tudor domain; O75164; AlphaScreen JMJD2A-Tudor / H3K4me3 peptide binding; Potency, µM (titrated, usually from 114 µM), hits mostly inhibitors; 4.4% of 390,000 active; AID 504339; further: nearly all actives have a fitted effect of over 50% in size
PI5P4K alpha inh: blocks human PI5P4K alpha kinase activity; P48426; PI5P4Kalpha enzyme, ADP-Glo luminescence, 60 min; active compounds read low; max response, %; 1.2% of 330,000 active; AID 652105; active means max response of -50% or lower; inconclusive means between -30% and -50%; inactive means -30% or higher; further: value at the top dose of about 77 µM
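Single end-point luminescence (ADP-Glo) quantified ADP from PI5P4Kalpha turnover; ATP 5 microM final, 1 h at RT, 0.1% CHAPS and 0.28 mM EGTA in HEPES pH 7.4.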
PLK1 PBD inh: blocks phosphopeptide binding to human PLK1 polo-box domain; Potency, µM, hits mostly inhibitors; 2.8% of 360,000 active; Plk1 PBD binding of FITC phosphopeptide, fluorescence polarization; further: series mostly up to about 57 µM; nearly all actives have a fitted effect of over 65% in size
G9a inh: blocks human histone lysine methyltransferase G9a; G9a H3K9 monomethylation, AlphaScreen, 2 h; AID 504332; Potency, µM (top dose mostly 102 µM), most hits filed as inhibitors; Q96KQ7; 8.8% of 350,000 active; further: nearly all actives have a fitted effect of over 75% in size
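G9a (20 nM) preincubated 15 min RT with compounds, then 500 nM biotinylated H3K9 peptide and 20 uM SAM added; 2 h RT reaction. Monomethyl-H3K9 product detected by AlphaScreen with anti-H3K9me1 antibody, streptavidin donor and anti-rabbit IgG acceptor beads.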
Each line names hits and unclear results; the compound was inactive in the other large screens. The list is not random: actives were taken first. Their share in the collection is about 12%. Unless noted, the call rests on the fitted dose curve; in most records, active means well fitted curve in the direction sought with a large enough effect; inconclusive means small, poorly fitted or top-dose-only effect, or another doubt; inactive means no such curve, though single readings can be large; an effect the other way counts as inactive or inconclusive.

COc1cccc2cc(-c3nc(-c4ccccc4)c(C)s3)c(=O)oc12	none (no result: BAZ2B inh, PI5P4K alpha inh, PLK1 PBD inh, G9a inh)
CNC(=O)c1cc2c(n(-c3ccc(C)cc3)c1=O)CC(C)(C)CC2=O	none (no result: PI5P4K alpha inh, PLK1 PBD inh)
CC(C)(C)NC(=O)NC(=O)CSc1ccc(S(=O)(=O)N2CCOCC2)cn1	JMJD2A Tudor inh 79µM, PLK1 PBD inh inconclusive, G9a inh 5.6µM
CCCc1cc(-c2n[nH]c(=S)n2-c2cccc(C)c2)cs1	BAZ2B inh inconclusive, JMJD2A Tudor inh inconclusive, PLK1 PBD inh inconclusive, G9a inh 3.55µM
N#Cc1ccccc1OCCCNC1CCCC1	BAZ2B inh inconclusive, HP1b binding inh inconclusive, G9a inh 20µM
Nc1ccc(Sc2ccc([N+](=O)[O-])cc2)cc1	BAZ2B inh 35µM, HP1b binding inh inconclusive, JMJD2A Tudor inh inconclusive, G9a inh 56µM
COc1ccc(NC(=O)CN(C)C(=O)c2ccc3c(c2)CC(c2ccccc2)OC3=O)cc1 (centres undefined)	none (no result: BAZ2B inh, HP1b binding inh, JMJD2A Tudor inh, G9a inh)
O=C(Nc1ccc2nc3n(c(=O)c2c1)CCCCC3)C(=O)N1CCN(c2ccccc2F)CC1	JMJD2A Tudor inh 35.5µM, PLK1 PBD inh 29.9µM
O=C(Cc1cccc([N+](=O)[O-])c1)NCc1nc2cccnc2n1Cc1ccc(F)cc1	none (no result: PI5P4K alpha inh, PLK1 PBD inh)
CCOc1ccccc1Nc1ccnc2cc(Cl)ccc12	none
CCCCCC(=O)Nc1cc(S(=O)(=O)N2CCCCC2)ccc1N1CCCCC1	none (no result: BAZ2B inh, G9a inh)
Cc1ccc(C)c(S(=O)(=O)c2nnn3c2nc(NC(C)C)c2sccc23)c1	none (no result: PI5P4K alpha inh, PLK1 PBD inh)
CCOc1ccc(/C=N/Nc2ccc(C(F)(F)F)cc2[N+](=O)[O-])cc1O	BAZ2B inh inconclusive, G9a inh 45µM
COc1cccc(/C=C2\SC(N3CCC(C)CC3)=NC2=O)c1OC	PLK1 PBD inh inconclusive, G9a inh 28µM
Cc1[nH]nc2c1C1(C(=O)N(Cc3ccc(Cl)cc3)c3ccccc31)C(C#N)=C(N)O2 (centres undefined)	JMJD2A Tudor inh inconclusive, G9a inh 50µM (no result: PI5P4K alpha inh)
COc1c(S(=O)(=O)N2CCN(C)CC2)ccc(Cl)c1Cl	none (no result: G9a inh)
Cc1nnc(N/N=C\c2ccc(-c3ccccc3[N+](=O)[O-])o2)n1N	BAZ2B inh 71µM, JMJD2A Tudor inh inconclusive, G9a inh 6.3µM
COc1ccc(NC(=O)CN(C)C(=O)c2ccc3[nH]c4c(c3c2)CC(C)CC4)cc1 (centres undefined)	BAZ2B inh inconclusive, HP1b binding inh inconclusive, JMJD2A Tudor inh inconclusive, G9a inh 44.7µM
CN1C(=O)/C(=C\c2ccco2)N=C1c1ccc(Cl)cc1Cl	BAZ2B inh inconclusive, HP1b binding inh inconclusive (no result: G9a inh)
CCOC(=O)c1cc2occc2n1CCCN1C(=O)c2ccccc2C1=O	BAZ2B inh 50µM, HP1b binding inh inconclusive, JMJD2A Tudor inh inconclusive, G9a inh 14µM (no result: PI5P4K alpha inh)
COc1ccc(Cc2nc3ccc(C(=O)N(C)Cc4nccs4)cc3o2)cc1OC	JMJD2A Tudor inh inconclusive, PLK1 PBD inh 30µM (no result: G9a inh)
CCSc1ccc2c(c1)N(CCCN1CCN(C)CC1)c1ccccc1S2	BAZ2B inh 35µM, HP1b binding inh inconclusive, JMJD2A Tudor inh 40µM, G9a inh 14µM
CCOC(=O)C(=O)NNc1cccc(C)c1C	G9a inh 0.631µM
COC(=O)c1ccc(/C=C/C(=O)c2ccc(OC)cc2)cc1	JMJD2A Tudor inh 100µM (no result: PI5P4K alpha inh)
C=CCn1c(SCCN2CCOCC2)nc2c1c(=O)[nH]c(=O)n2C	none
O=S(=O)(c1ccc(NC(=S)N2CCCCC2CO)cc1)N1CCOCC1 (centres undefined)	none (no result: BAZ2B inh, HP1b binding inh, JMJD2A Tudor inh, G9a inh)
CCOC(=O)c1cnc2c(cnn2C)c1NCCC#N	none
Cc1ccc(C(=O)CSc2nnc(-c3ccco3)n2C)cc1	JMJD2A Tudor inh 8.9µM, PI5P4K alpha inh -56, PLK1 PBD inh 6µM (no result: G9a inh)
O=C(Cn1cc([N+](=O)[O-])cn1)Nc1ccc(Cn2cc(Br)cn2)cc1	G9a inh 2.24µM
COc1ccc(NC(=S)NC(NC(=O)c2ccccc2Cl)C(Cl)(Cl)Cl)c([N+](=O)[O-])c1 (centres undefined)	BAZ2B inh inconclusive, JMJD2A Tudor inh inconclusive (no result: PI5P4K alpha inh)
CCN(Cc1ccccc1)C(=O)CSc1nc(C)cc(C)c1C#N	JMJD2A Tudor inh inconclusive, PLK1 PBD inh 21µM
COc1ccccc1CN1CCNC(=O)C1CC(=O)NCC1CCOCC1 (centres undefined)	none
Cc1ccc(-n2ncc3c(NCCC4=CCCCC4)ncnc32)cc1C	none (no result: PI5P4K alpha inh, PLK1 PBD inh)
Cc1ccccc1Nc1c(-c2ccc(N3CCOCC3)cc2)nc2ccccn12	BAZ2B inh 17.8µM, HP1b binding inh inconclusive, JMJD2A Tudor inh 28.2µM, G9a inh 15.8µM (no result: PI5P4K alpha inh, PLK1 PBD inh)
CN(Cc1nc2ccccc2c(=O)[nH]1)Cc1nc2ccsc2c(=O)[nH]1	BAZ2B inh 40µM, JMJD2A Tudor inh 79µM
C=CCNC(=O)C(=O)Nc1ccc2c(c1)N(S(=O)(=O)c1cccs1)CCC2	none
CCN(c1ccccc1)S(=O)(=O)c1c(-c2ccc(C)cc2)csc1C(=O)OC	none (no result: PI5P4K alpha inh, PLK1 PBD inh)
COc1cc(C(=O)NNC(=O)c2cc(C)[nH]n2)cc(OC)c1OC	JMJD2A Tudor inh inconclusive, G9a inh 13µM
CCCc1cc2c(OC(=O)CC)c(-c3ccc(C(=O)OCC)o3)c(=O)oc2cc1OC	PI5P4K alpha inh -65
O=C1c2ccccc2C(=O)N1CSc1nnc(Nc2ccccc2)s1	G9a inh inconclusive
COc1ccccc1N1CCN(CC(=O)N2N=CCC2c2ccccc2)CC1 (centres undefined)	none
CC(C)(C)C(=O)NC(=S)Nc1sc2c(c1C#N)CCCCC2	G9a inh inconclusive
COC(=O)c1cccc(NS(=O)(=O)c2cccs2)c1C	none
COc1ccc(NC(=O)c2cc3n(n2)C(C(F)(F)F)CC(c2ccc4c(c2)OCO4)N3)cc1OC (centres undefined)	BAZ2B inh inconclusive, JMJD2A Tudor inh inconclusive, G9a inh 28µM (no result: PI5P4K alpha inh)
O=C(CSCc1ccccc1Br)NNC(=S)NCc1ccco1	JMJD2A Tudor inh inconclusive, PLK1 PBD inh inconclusive, G9a inh 40µM
CN1CCN(c2ccc(S(=O)(=O)N3CCCCC3)cc2NC(=O)Cc2ccc(Cl)cc2)CC1	G9a inh inconclusive
Nc1nnc(SCC(=O)Nc2ccc(Cl)cc2)s1	none (no result: PI5P4K alpha inh, PLK1 PBD inh)
CCCC[n+]1ccn(C2=C([O-])c3ccccc3C(=O)/C2=N\S(=O)(=O)c2ccc(Br)cc2)c1	BAZ2B inh 89.1µM, G9a inh 44.7µM
COc1ccccc1NC(=O)Cn1c(=O)n(Cc2ccccc2)c(=O)c2sc3ccccc3c21	none (no result: PI5P4K alpha inh, PLK1 PBD inh)
O=C1CC(=C2c3ccccc3-c3ccccc32)C(=O)N1CCCCN1CCN(c2ccccc2)CC1	BAZ2B inh inconclusive, JMJD2A Tudor inh inconclusive, G9a inh 7.9µM (no result: PI5P4K alpha inh)

High-throughput results from PubChem BioAssay.
